A549 viability: kills or reduces viability of A549 cells in Nrf2 counter-screen | A549 ARE-Fluc cells, CellTiter-Fluor viability, 18-24 h | Potency, µM (titrated, usually from 46 µM), inactives show at the highest dose activity change, negative = cytotoxicity, hits mostly inhibitors | 390,000 compounds, 0.16% hits | AID 504648; note: potency is the fitted concentration of half-maximal effect; % is set by controls: 0 for no effect and ±100 for the full control effect
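Cytotoxicity counterscreen: CellTiter-Fluor fluorescence was measured in A549 ARE_Fluc cells after 18-24 h of compound exposure in a concentration series. The subsequent BugLite luminescent read reports ARE-luciferase activity.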
BRCA1 expr up: BRCA1 expression activation; Potency, µM (top dose mostly 46.1 µM), without a hit: at the top dose activation, actives largely listed as activators; 380,000 compounds, 1.1% hits; MCF7-BRCA1-FFLuc reporter, luminescence, 48 h; response scale: scaled: vehicle 0%, 10 µM genistein 100%; note: potency is the fitted concentration of half-maximal effect; nearly all actives have a fitted effect of over 80% in size
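Compounds are tested at multiple concentrations on MCF7 BRCA1-luciferase reporter cells seeded at 2000 per well; after 48 h, a single luminescence end-point is taken and curves fitted to the normalized data.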
IL-2 act: IL-2 activation; 360,000 compounds, 0.065% hits; IL-2 activation reporter assay, cell-based qHTS; stimulated with anti-CD3/CD4/CD28 beads; in transgenic mouse T cells; AID 652025; activation, % (series mostly up to about 46 µM); in the data active = activation above about 50%; inconclusive = mostly about 30% to 49%; note: 0% is about no effect
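Unstimulated transgenic mouse T cells; 60-min compound exposure; bead-based TCR/CD4/CD28 stimulation; 18 h culture, 37 degrees C; dual fluorescence (EGFP, DsRed) plate cytometry.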
Nrf2 activator: activates Nrf2 signaling; Potency, µM (doses to about 46.1 µM), inactives show top-dose activation, most hits filed as activators; AREc32 ARE-luciferase reporter (MCF7-derived line), luminescence, 24 h; AID 624171; 410,000 compounds, 0.31% hits; note: potency is the fitted concentration of half-maximal effect; % of control where 0% means no effect; nearly all actives have a fitted effect of over 65% in size
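ARE activation measured as luciferase luminescence (Steady-Glo, 30 min RT) in AREc32_Fluc cells after 24 hr compound exposure at 37 deg C, 5% CO2; cells seeded overnight at 1000/well in OPTI-MEM, 5% FBS.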
Nrf2 block: inhibitors of Nrf2 signaling; A549 ARE-Fluc reporter, luciferase luminescence, 18-24 h; Potency, µM (titrated, usually from 46 µM), for inactives: at the highest dose activity change, negative = inhibition, actives largely listed as inhibitors; 360,000 compounds, 2.1% hits; AID 504444; note: potency is the fitted concentration of half-maximal effect; % is set by controls: 0 for no effect and ±100 for the full control effect; nearly all actives have a fitted effect of over 60% in size
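Nrf2 function is reported as luminescence of an ARE-controlled luciferase in A549 cells. Compounds were tested at several concentrations, and a CellTiter-Fluor read on the same wells flagged cytotoxicity.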
p53 reactivation: re-activators of mutant p53; Potency, µM (series often up to 92.2 µM), inactives show at the top dose activity change, positive = activation, hits mostly activators; H1299 p53-A138V BP100-luciferase reporter, luminescence, 24 h; 320,000 compounds, 0.063% hits; note: potency is the fitted concentration of half-maximal effect; % of control where 0% means no effect; nearly all actives have a fitted effect of over 45% in size
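H1299 (p53-null), stable ts p53-A138V + BP100-Luc; 1000 cells/well, Opti-MEM/10% FBS; cpd 4 pt, 1:5; 24 h, 37 deg C, 5% CO2; detection reagent 10 min RT; luminescence.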
Active calls of the source: *; u = inconclusive; x = no result given; [ ] = remark or other dose. Hits are enriched below; roughly 3.2% of the tested compounds scored in any of these assays. Unless noted, calls come from the whole dose curve; as a rule, active = well fitted curve in the direction sought with a large enough effect; inconclusive = small, poorly fitted or top-dose-only effect, or another doubt; inactive = no such curve, though single readings can be large; an effect the other way counts as inactive or inconclusive.

SMILES | A549 viability | BRCA1 expr up | IL-2 act | Nrf2 activator | Nrf2 block | p53 reactivation
COCCN(Cc1cc2cc3c(cc2nc1Cl)OCO3)C(=O)Nc1ccc(OC)cc1 | -7% | 2% | 2 | 3% | 7.3µM* | 3%
COc1cc2c(=O)c(S(=O)(=O)c3ccc(F)cc3)cn(Cc3ccccc3C)c2cc1OC | 0% | -17% | x | -1% | -11% | x
CN(CC(=O)Nc1ccccc1Cl)C(=O)c1cccc(S(=O)(=O)N2CCN(c3ccccc3)CC2)c1 | -20% | -65% | -4 | -1% | 21µM* | x
CCOc1ccc(-c2nnc(SCC(=O)Nc3cc(C)on3)o2)cc1 | -4% | -68% | 2 | -2% | 15µM* | -3%
O=C(Nc1ccc(Cl)cc1)N1CCN(c2ccc3nnc(-c4ccccc4)n3n2)CC1 | -22% | 34% | x | 3% | 26µM* | x
O=C(c1ccccc1)C(I)(I)N1CCOCC1 | x | 14% | x | x | x | x
Cc1ccc(NC(=O)CSc2nc3ccccc3c3nc(CCc4c(C)n[nH]c4C)nn23)c(C)c1 | -8% | x | x | -1% | x | x
COc1ccc(CNC(=O)C(C)n2nc(C)c3c(C)n(-c4ccc(C)cc4)nc3c2=O)cc1 (centres undefined) | -1% | -12% | -7 | -1% | u | -2%
CC1CCN(S(=O)(=O)c2ccc(C(=O)N3CCCC(C(F)(F)F)C3)cc2)CC1 (centres undefined) | -14% | -28% | 1 | 0% | 21µM* | 2%
CCc1ccc(S(=O)(=O)c2c(C(=O)c3ccccc3)cnc3ccc(CC)cc23)cc1 | -2% | x | x | u | -26% | x
COc1cc2c(C#N)c(N3CCN(c4ccccc4OC)CC3)nc(N)c2c(N)n1 | u | -81% | -1 | 0% | 16µM* | -4%
C/C(=N\NC(=O)CSCc1ccc(Cl)cc1)c1ccc2c(c1)OCCO2 | -7% | 0% | -1 | 0% | 16µM* | -3%
CCOC(=O)c1cnc2ccc(C)cc2c1Nc1ccc(N(CC)CC)cc1 | u | x | x | -1% | u | x
O=c1c2ccccc2nc2c3ccccc3c(Cl)nn12 | x | x | x | x | x | 2%
O=C(/C=C\c1cccs1)c1c(O)ccc2ccc(=O)oc12 | -1% | -49% | 0 | 11µM* | 1% | -14%
Cc1oc2c(c1C(=O)Nc1ccc(OC(F)(F)F)cc1)C1=NCCN1C=N2 | 6% | x | x | 4% | 24% | x
O=C(COCc1cc(-c2ccc(F)cc2)on1)Nc1cc(Cl)ccc1O | 3% | x | x | 6.3µM* | u | x
Cc1ccn(CCC(=O)NC2CCCc3c2cnn3-c2cccc(C)c2C)n1 (centres undefined) | -3% | 1% | -2 | 0% | -16% | -3%
O=c1[nH]c2ccccc2nc1/C=C/c1ccccc1 | -3% | 4µM* | 0 | u | u | 8%
O=C(c1cc(-c2ccc(Cl)c(Cl)c2)on1)N1CCCCC1 | u | 4µM* | 0 | 3% | u | u
Cc1cccc(-n2c(C)nnc2SCC(=O)NC(C)c2ccco2)c1 (centres undefined) | x | 27% | x | x | x | x
O=C(Nc1ccncc1)c1cccs1 | -5% | 13% | -3 | 1% | 8% | 18%
CCCCSc1nsc(NC(C)=O)n1 | -9% | 41%[1.84 µM] | -1 | 0% | u | u
CCCn1nc(C(=O)Nc2ccc3nc(N4CCOCC4)sc3c2)ccc1=O | -14% | -68% | -2 | 3% | 21µM* | 8%
CCOc1cc(/C=N/N=C(\N)c2nonc2N)cc(Br)c1OCc1cccc2ccccc12 | u | -73% | 0 | 4% | 21µM* | -3%
SMILES | A549 viability | BRCA1 expr up | IL-2 act | Nrf2 activator | Nrf2 block | p53 reactivation
CCOc1ccc(/C=C/c2nc(C#N)c(N3CCCCCC3)o2)cc1 | 12% | x | x | 3% | 12% | x
Cn1nnnc1Sc1ncnc2scc(-c3cccc(C#N)c3)c12 | u | x | x | x | 16µM* | x
O=C(O)c1ccc(NC2=C/C(=N/S(=O)(=O)c3ccccc3)c3ccccc3C2=O)cc1 | -14% | -93% | -1 | -3% | 12% | -9%
CC(=O)c1ccc(NC(=O)c2ccc(S(=O)(=O)N3CCCC3)cc2)cc1 | 0% | -14% | 0 | 3% | 6% | -3%
CC(C)OC(=O)c1cccnc1SCC(=O)Nc1ccc(C(F)(F)F)cc1Cl | -13% | x | x | 3% | x | x
COc1cc2ccccc2cc1C(=O)N1CC(C)CC(C)C1 (centres undefined) | -14% | -26% | -3 | -1% | 12µM* | 5%
COc1ccc(-c2noc(-c3ccccc3NC(=O)c3cc(OC)c(OC)c(OC)c3)n2)cc1 | -1% | x | x | 9% | 27% | x
Cc1ccc(Cl)c(OCC(=O)OCC(=O)c2ccc[nH]2)c1 | -1% | 3% | -5 | -1% | 12% | 5%
Cc1cc(C)cc(NC(=O)CCS(=O)(=O)c2cccc3nsnc23)c1 | 1% | 7% | x | 0% | -18%[9.27 µM] | x
CCOc1ccc2c(c1)sc(=NC(=O)C1CC1)n2C | 13% | 2.8µM* | 0 | 4% | u | x
CC(=O)c1cccc(NC(=O)Nc2ccc3c(c2)CCC3)c1 | 5% | 7.1µM* | -4 | 0% | 5% | 7%
Cc1cc2c(nn1)CCc1nonc1-2 | -7% | 0% | 1 | 0% | 4% | -4%
Cc1nc2ccccn2c1C(O)(c1ccccc1)c1ccccc1 | 0% | x | x | x | -2% | x
Nc1ncnc2c1ncn2COC(CO)CO | -4% | 5% | x | x | 2% | x
CCN1CCN(c2nnc(-n3cccc3C(=O)Nc3cccc(OC)c3)s2)CC1 | 5% | x | x | 4% | u | x
N#CN=c1snc(-c2ccccc2)n1-c1ccc(Br)cc1 | 1% | -52% | x | x | 28% | x
Cc1ccc(-c2noc(-c3ccccc3OCC(=O)Nc3ccccc3[N+](=O)[O-])n2)cc1 | -7% | 0% | x | 9% | u | x
Nc1c(C(=O)O)ccc2c1C(=O)c1ccccc1C2=O | 18µM* | 30% | 0 | 1% | -3% | -2%
COc1ccc(/C=N/NC(=O)c2cccc([N+](=O)[O-])c2)cc1OC(=O)c1ccc(C)cc1 | u | -51% | 0 | 0% | 21µM* | 1%
COc1cc(OCc2ccccc2)c(C(=O)/C=C/c2ccc3c(c2)OCO3)c(OC)c1OC | 0% | -83% | 0 | u | 21µM* | x

Source: PubChem BioAssay
